Measurements reported in PMC7862700, “An all-to-all approach to the identification of sequence-specific readers for epigenetic DNA modifications on cytosine”.

Columns and labels:
Experiment in all cases: DAPPL (digital affinity profiling via proximity ligation, sequencing); 10 mM Tris-HCl pH 7.5, 50 mM NaCl, 1 mM DTT, 4% glycerol, room temperature, 30 min; GST-TFs on glutathione beads, 16-mer random dsDNA library, 0.1% formaldehyde crosslink after washing; high values mean tight binding
Conditions in all cases: protein: recombinant; tags: N-terminal GST; dsDNA, one strand shown
FLI1 = biological target: T1, FLI1 (Homo sapiens, UniProt Q01543 1-452)
T1 sequence: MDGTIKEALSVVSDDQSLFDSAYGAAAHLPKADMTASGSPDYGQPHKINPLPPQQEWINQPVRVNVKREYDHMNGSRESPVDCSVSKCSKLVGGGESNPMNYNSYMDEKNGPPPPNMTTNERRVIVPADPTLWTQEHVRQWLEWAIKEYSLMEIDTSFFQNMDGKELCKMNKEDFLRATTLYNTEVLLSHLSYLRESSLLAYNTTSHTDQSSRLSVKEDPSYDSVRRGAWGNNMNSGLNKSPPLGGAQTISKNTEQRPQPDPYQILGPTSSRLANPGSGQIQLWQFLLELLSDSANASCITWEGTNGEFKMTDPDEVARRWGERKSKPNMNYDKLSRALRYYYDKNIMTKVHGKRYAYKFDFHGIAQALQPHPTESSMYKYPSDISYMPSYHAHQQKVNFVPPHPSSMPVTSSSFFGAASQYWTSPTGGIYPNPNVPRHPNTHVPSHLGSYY
Outline: (§1)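 Human transcription factors fused to GST were expressed in yeast, captured on glutathione beads, given DNA barcodes and pooled with a GST-only negative control. Pools were incubated with 200 nmole of a 16-mer random double-stranded DNA library in Tris/NaCl/DTT/glycerol buffer at room temperature for 30 min. They were then washed, crosslinked with 0.1% formaldehyde, proximity-ligated (BsaI/T4 ligase, 1 h, 37 °C), PCR-amplified and sequenced on an Illumina NextSeq500. Binding signal is each 6-mer's read frequency for a factor divided by its frequency for the GST control.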

ELK1 = biological target: T2, ELK1 (Homo sapiens, UniProt P19419 1-428)
T2 sequence: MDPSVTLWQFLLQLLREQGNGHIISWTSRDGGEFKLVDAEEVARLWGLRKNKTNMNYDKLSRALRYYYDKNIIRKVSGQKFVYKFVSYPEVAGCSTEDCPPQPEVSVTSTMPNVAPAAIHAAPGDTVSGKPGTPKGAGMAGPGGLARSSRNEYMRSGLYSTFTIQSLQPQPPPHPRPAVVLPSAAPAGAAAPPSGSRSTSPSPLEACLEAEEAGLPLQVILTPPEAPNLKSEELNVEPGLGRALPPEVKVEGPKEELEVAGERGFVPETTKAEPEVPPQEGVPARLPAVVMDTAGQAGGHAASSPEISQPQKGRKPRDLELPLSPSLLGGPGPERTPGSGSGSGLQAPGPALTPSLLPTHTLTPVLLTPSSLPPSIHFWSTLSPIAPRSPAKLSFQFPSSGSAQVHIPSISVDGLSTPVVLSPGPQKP
Outline: as §1

GABPA = biological target: T3, GABPA (Homo sapiens, UniProt Q06546 1-454)
T3 sequence: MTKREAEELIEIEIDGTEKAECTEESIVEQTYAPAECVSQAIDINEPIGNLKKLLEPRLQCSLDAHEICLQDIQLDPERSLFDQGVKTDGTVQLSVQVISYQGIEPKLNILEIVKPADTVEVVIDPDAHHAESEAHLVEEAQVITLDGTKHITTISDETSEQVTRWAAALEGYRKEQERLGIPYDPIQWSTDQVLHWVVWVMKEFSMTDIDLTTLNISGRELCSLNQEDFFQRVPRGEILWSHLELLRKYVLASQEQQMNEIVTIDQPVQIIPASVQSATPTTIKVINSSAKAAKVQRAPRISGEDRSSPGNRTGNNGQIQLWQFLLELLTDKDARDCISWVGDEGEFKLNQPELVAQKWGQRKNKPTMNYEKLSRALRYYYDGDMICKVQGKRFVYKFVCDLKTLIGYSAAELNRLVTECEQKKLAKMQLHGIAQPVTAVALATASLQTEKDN
Outline: as §1

ERG = biological target: T4, ERG (Homo sapiens, UniProt P11308 1-479)
T4 sequence: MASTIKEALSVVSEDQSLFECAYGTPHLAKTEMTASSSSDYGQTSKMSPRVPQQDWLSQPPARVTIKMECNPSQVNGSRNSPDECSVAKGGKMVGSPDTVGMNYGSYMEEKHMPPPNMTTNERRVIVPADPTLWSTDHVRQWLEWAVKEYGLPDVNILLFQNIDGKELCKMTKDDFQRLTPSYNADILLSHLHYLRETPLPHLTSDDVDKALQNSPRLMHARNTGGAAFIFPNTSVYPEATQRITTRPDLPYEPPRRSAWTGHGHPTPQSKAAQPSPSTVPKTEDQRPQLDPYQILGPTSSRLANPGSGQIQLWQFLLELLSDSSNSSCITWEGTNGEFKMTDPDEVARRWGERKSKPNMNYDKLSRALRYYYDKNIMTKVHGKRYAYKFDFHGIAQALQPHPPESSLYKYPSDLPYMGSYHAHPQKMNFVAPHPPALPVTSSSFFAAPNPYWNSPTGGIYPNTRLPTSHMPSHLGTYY
Outline: as §1

ELF1 = ELF1 (Homo sapiens, UniProt P32519 1-619)
Chain of ELF1 (P32519 whole entry): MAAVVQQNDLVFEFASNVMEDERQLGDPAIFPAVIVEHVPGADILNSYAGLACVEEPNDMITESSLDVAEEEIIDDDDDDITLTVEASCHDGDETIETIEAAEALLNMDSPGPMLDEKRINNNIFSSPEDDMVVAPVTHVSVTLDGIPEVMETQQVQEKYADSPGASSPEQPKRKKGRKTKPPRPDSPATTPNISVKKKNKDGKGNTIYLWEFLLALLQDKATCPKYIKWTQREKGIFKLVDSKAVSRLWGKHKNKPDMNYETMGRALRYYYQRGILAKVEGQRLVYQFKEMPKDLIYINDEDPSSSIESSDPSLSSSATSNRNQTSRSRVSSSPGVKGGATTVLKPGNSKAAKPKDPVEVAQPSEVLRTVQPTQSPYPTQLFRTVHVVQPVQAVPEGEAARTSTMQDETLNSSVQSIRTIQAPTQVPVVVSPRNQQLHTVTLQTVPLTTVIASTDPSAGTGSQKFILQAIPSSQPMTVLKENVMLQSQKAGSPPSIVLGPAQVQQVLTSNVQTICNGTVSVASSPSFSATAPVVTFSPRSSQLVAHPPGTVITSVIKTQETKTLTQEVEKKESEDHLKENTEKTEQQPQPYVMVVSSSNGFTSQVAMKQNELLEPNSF
Outline: as §1

EHF = biological target: T5, EHF (Homo sapiens, UniProt Q9NZC4 1-300)
T5 sequence: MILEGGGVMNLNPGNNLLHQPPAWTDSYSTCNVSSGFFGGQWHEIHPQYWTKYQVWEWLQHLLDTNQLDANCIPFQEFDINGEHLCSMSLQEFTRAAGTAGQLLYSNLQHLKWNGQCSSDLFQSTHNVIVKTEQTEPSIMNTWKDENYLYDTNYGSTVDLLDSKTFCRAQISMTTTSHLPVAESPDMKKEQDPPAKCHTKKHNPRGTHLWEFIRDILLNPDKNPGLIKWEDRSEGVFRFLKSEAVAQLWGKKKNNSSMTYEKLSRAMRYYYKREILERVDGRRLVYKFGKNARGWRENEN
Outline: as §1

SPI1 = SPI1 (Homo sapiens, UniProt P17947 1-270)
Outline: as §1

SPIB = SPIB (Homo sapiens, UniProt Q01892 1-262)
Chain of SPIB (Q01892 whole entry): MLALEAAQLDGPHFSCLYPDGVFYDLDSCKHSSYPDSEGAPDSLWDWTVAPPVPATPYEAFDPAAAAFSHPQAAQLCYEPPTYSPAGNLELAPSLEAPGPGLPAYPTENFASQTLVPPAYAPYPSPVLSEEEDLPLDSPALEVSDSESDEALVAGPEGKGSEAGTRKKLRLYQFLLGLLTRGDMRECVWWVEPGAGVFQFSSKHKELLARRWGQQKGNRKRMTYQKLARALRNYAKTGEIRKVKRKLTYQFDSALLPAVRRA
Outline: as §1

ELK3 = biological target: T6, ELK3 (Homo sapiens, UniProt P41970 1-407)
T6 sequence: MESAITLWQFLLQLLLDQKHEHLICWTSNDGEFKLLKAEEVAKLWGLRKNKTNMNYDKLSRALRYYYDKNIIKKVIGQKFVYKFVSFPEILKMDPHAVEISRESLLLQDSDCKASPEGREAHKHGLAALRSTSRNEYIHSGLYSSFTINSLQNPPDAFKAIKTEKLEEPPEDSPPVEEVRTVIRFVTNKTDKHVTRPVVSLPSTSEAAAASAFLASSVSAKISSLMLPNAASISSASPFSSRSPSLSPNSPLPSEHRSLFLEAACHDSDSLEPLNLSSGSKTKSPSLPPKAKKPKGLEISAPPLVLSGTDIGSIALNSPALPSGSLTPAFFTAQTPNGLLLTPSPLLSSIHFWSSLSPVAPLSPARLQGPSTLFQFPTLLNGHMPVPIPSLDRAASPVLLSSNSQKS
Outline: as §1

| Sequence | binding signal (FLI1) | binding signal (ELK1) | binding signal (GABPA) | binding signal (ERG) | binding signal (ELF1) | binding signal (EHF) | binding signal (SPI1) | binding signal (SPIB) | binding signal (ELK3) |
| --- | --- | --- | --- | --- | --- | --- | --- | --- | --- |
| GTCTCT | 1.41 fold enrichment (6-mer frequency, TF over GST control) | 1.26 fold enrichment (6-mer frequency, TF over GST control) | 1.31 fold enrichment (6-mer frequency, TF over GST control) | 1.33 fold enrichment (6-mer frequency, TF over GST control) | 1.29 fold enrichment (6-mer frequency, TF over GST control) | 1.19 fold enrichment (6-mer frequency, TF over GST control) | 1.32 fold enrichment (6-mer frequency, TF over GST control) | 1.25 fold enrichment (6-mer frequency, TF over GST control) | 1.14 fold enrichment (6-mer frequency, TF over GST control) |
| ATATTC | 1.24 fold enrichment (6-mer frequency, TF over GST control) | 1.2 fold enrichment (6-mer frequency, TF over GST control) | 1.24 fold enrichment (6-mer frequency, TF over GST control) | 1.18 fold enrichment (6-mer frequency, TF over GST control) | 1.28 fold enrichment (6-mer frequency, TF over GST control) | 1.19 fold enrichment (6-mer frequency, TF over GST control) | 1.19 fold enrichment (6-mer frequency, TF over GST control) | 1.22 fold enrichment (6-mer frequency, TF over GST control) | 1.14 fold enrichment (6-mer frequency, TF over GST control) |
| GTTATG | 1.07 fold enrichment (6-mer frequency, TF over GST control) | 1.17 fold enrichment (6-mer frequency, TF over GST control) | 1.16 fold enrichment (6-mer frequency, TF over GST control) | 1.19 fold enrichment (6-mer frequency, TF over GST control) | 1.12 fold enrichment (6-mer frequency, TF over GST control) | 1.2 fold enrichment (6-mer frequency, TF over GST control) | 1.18 fold enrichment (6-mer frequency, TF over GST control) | 1.12 fold enrichment (6-mer frequency, TF over GST control) | 1.06 fold enrichment (6-mer frequency, TF over GST control) |
| CCGATC | 1.38 fold enrichment (6-mer frequency, TF over GST control) | 1.25 fold enrichment (6-mer frequency, TF over GST control) | 1.21 fold enrichment (6-mer frequency, TF over GST control) | 1.24 fold enrichment (6-mer frequency, TF over GST control) | 1.28 fold enrichment (6-mer frequency, TF over GST control) | 1.24 fold enrichment (6-mer frequency, TF over GST control) | 1.18 fold enrichment (6-mer frequency, TF over GST control) | 1.17 fold enrichment (6-mer frequency, TF over GST control) | 1.17 fold enrichment (6-mer frequency, TF over GST control) |
